Laboratory results taken from PubChem BioAssay AID722 (NMMLSC, 2007).
The whole screen tested about 1,300 compounds, of which about 40 (3%) were called active. The sample as a whole holds a higher share of actives than the screen did. A number with no mark means an inactive call. Rule as the data show it: active = inhibition above about 30%; inactive = the rest.

Target: fMet-Leu-Phe receptor (Homo sapiens) (UniProt P21462)
Test: human FPR1 ligand displacement screen – cell-based, flow cytometry, SAR analysis, primary screen (AID 722)
Settings: FPR-expressing cells, fluorescent ligand binding inhibition, hits give high values, concentration not given here

Sequence of fMet-Leu-Phe receptor (Homo sapiens) (P21462 whole entry, looked up): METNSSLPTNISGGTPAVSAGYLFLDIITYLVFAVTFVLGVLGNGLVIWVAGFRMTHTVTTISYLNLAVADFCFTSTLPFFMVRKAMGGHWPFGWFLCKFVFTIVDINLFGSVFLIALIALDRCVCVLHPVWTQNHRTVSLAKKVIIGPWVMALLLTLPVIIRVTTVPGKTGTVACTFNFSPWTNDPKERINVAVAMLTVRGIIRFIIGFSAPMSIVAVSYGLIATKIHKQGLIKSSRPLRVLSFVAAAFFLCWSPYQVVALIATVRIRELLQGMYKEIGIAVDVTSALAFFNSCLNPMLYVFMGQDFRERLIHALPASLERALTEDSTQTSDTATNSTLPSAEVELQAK

Compound | inhibition
CCc1ccc(CN(Cc2ccco2)C(=O)c2ccccc2)cc1 | 2.2%
COc1ccc(/C(O)=C2/C(=O)C(=O)N(c3ccc(C)c(Br)c3)C2c2ccc(O)cc2)cc1 (stereo not drawn) | -5.2%
CN1C(=O)C2(/C(=C(/O)c3ccc(F)cc3)C(=O)C(=O)N2CCN2CCOCC2)c2ccccc21 (stereo not drawn) | -6.9%
CCc1cc2c(=O)c(-c3nc4ccccc4n3C)c(C)oc2cc1O | -2.5%
O=c1c2cccnc2n(Cc2ccccc2F)c(=O)n1Cc1cccs1 | -0.6%
O=C(c1ccccc1F)N(Cc1ccco1)Cc1ccccc1F | 9.3%
COCCN1C(=O)C(O)=C(C(=O)c2cc3ccccc3o2)C1c1ccc(OCc2ccccc2)c(OC)c1 (stereo not drawn) | -2.2%
Cc1ccc(C)c(NC(=O)Cn2c(-c3nonc3N)nc3ccccc32)c1 | 5.3%
Cn1c(NCCO)nc2c1c(=O)n(Cc1cccc(F)c1)c(=O)n2C | 6.7%
O=C(c1cccs1)N1c2ncnn2C2(CCCCC2)[C@@H]2CCCC[C@@H]21 | 0.9%
O=c1c2cccnc2n(Cc2ccccc2F)c(=O)n1Cc1ccccc1 | -7.5%
COc1ccc(-c2c(C)[nH]n3c(=O)c4c(nc23)CCCC4)cc1 | 73% (active)
O=C1CC(c2cccc(Cl)c2)C2=C(CC(c3cccs3)CC2=O)N1 (stereo not drawn) | 10.4%
CCc1cc2c(=O)c(-c3nc4ccccc4n3C)c(C)oc2cc1OC(C)=O | 78.9% (active)
CCOC(=O)c1c(NC(=O)c2cc(C)no2)sc(C)c1C | 2.2%
COC(=O)c1c[nH]n2c(=O)cc(C3CCNCC3)nc12 | -1.9%
Cc1nc2c(-c3ccc(Cl)cc3)c[nH]n2c(=O)c1Cc1ccccc1 | -1.4%
Cc1ccc(N2C(=O)C(=O)/C(=C(\O)c3ccccc3)C2c2cccc(F)c2)cc1Br (stereo not drawn) | 30.2% (active)
O=C1C(=O)N(c2cccnc2)C(c2ccccc2[N+](=O)[O-])/C1=C(/O)c1ccccc1 (stereo not drawn) | -2.9%
COC(=O)c1c(NC(=O)c2ccc(C)cc2)sc(C)c1C | -13.3%

Compound | inhibition
COc1ccc(C2/C(=C(/O)c3ccccc3)C(=O)C(=O)N2c2ccc(C)c(Br)c2)c(OC)c1 (stereo not drawn) | -1.6%
COc1cccc(C2/C(=C(/O)c3ccc(Cl)cc3)C(=O)C(=O)N2c2ccc(C)c(Br)c2)c1 (stereo not drawn) | 0.2%
CCc1c(C)sc(NC(=O)c2cccc(F)c2)c1C(=O)OC | -9.8%
O=C1C(=O)N(CCN2CCOCC2)C(c2cccs2)/C1=C(\O)c1ccc(S(=O)(=O)N2CCOCC2)cc1 (stereo not drawn) | -1.3%
O=C(C1=C(O)C(=O)N(CCCn2ccnc2)C1c1ccc(Cl)cc1Cl)c1ccco1 (stereo not drawn) | 1.7%
COc1ccc(/C(O)=C2/C(=O)C(=O)N(CCc3c[nH]c4ccccc34)C2c2ccc(C(C)C)cc2)cc1 (stereo not drawn) | 43.8% (active)
COc1ccc(C2/C(=C(\O)c3ccccc3)C(=O)C(=O)N2c2ccc(C)c(Cl)c2)c(OC)c1 (stereo not drawn) | -4.3%
C=CCC(CC=C)(NC(=O)c1cccc(C)c1)c1ccccc1 | 0.8%
Cc1ccccc1C(=O)N1C(=S)C(c2ccc(F)cc2)=NC12CCN(C)CC2 | 3.3%
CC(C)c1ccc(C2/C(=C(\O)c3ccc(F)cc3)C(=O)C(=O)N2CCCN2CCOCC2)cc1 (stereo not drawn) | -6%
COCCCN1C(=O)C(=O)/C(=C(/O)c2ccccc2)C1c1ccc(Cl)cc1 (stereo not drawn) | 0.5%
COc1ccc(N(C(=O)c2cccnc2)S(=O)(=O)c2cccs2)cc1 | 13%
COc1cccc(OC)c1C(=O)Oc1ccc2c(=O)c(-c3ccc(Cl)cc3)c(C(F)(F)F)oc2c1 | 4.7%
O=C1OC(c2ccccc2F)/C(=C(/O)c2ccccc2)C1=O (stereo not drawn) | 2.1%
Cc1onc(-c2ccccc2Cl)c1C(=O)Oc1cccc(F)c1 | 3.6%
O=C1CSC(c2cccc(F)c2)N1c1c(F)cccc1F (stereo not drawn) | 0.4%
COc1ccc(Oc2c(C(F)(F)F)oc3cc(OC(=O)c4c(OC)cccc4OC)ccc3c2=O)cc1 | 2.9%
CCc1ccc(C2/C(=C(/O)c3ccc(OC)cc3)C(=O)C(=O)N2CCc2c[nH]c3ccccc23)cc1 (stereo not drawn) | 3%
COc1cc(C2C(C(=O)c3cc4ccccc4o3)=C(O)C(=O)N2c2nnc(C)s2)ccc1O (stereo not drawn) | -5.6%
O=C1CC(c2ccccc2C(F)(F)F)C2=C(CC(c3cccs3)CC2=O)N1 (stereo not drawn) | 32.3% (active)

Compound | inhibition
CCOC(=O)C(C#N)C(c1ccc2c(c1)OCO2)c1ccccc1OC (stereo not drawn) | -0.7%
CCOC(=O)C1NN=C(C(=O)c2ccccc2)C1c1ccccc1 (stereo not drawn) | -1%
O=C1C(=O)N(CCc2c[nH]c3ccccc23)C(c2ccc(Cl)cc2)/C1=C(/O)c1ccc(F)cc1 (stereo not drawn) | 1.5%
O=C1C(=O)N(CCO)C(c2cccc(F)c2)/C1=C(/O)c1ccccc1 (stereo not drawn) | -7.5%
O=C1NC(c2ccccc2Cl)/C(=C(/O)c2ccc(Br)cc2)C1=O (stereo not drawn) | 8.6%
COC(=O)c1sc(N2C(=O)C(O)=C(C(=O)c3cc4ccccc4o3)C2c2ccc(OC)cc2)nc1C (stereo not drawn) | 3.6%
CC(=O)C1=C(O)C(=O)N(CCc2c(C)[nH]c3ccccc23)C1c1cccc(F)c1 (stereo not drawn) | 65.2% (active)
O=C(C1=C(O)C(=O)N(CCCn2ccnc2)C1c1cccc(Br)c1)c1ccco1 (stereo not drawn) | 0.3%
O=C(O)COc1ccc(N2C(=O)C(=O)/C(=C(\O)c3ccccc3)C2c2cccc(F)c2)cc1 (stereo not drawn) | -6.1%
O=C1C(=O)N(Cc2cccnc2)C(c2ccc(Br)cc2)/C1=C(\O)c1ccc(F)cc1 (stereo not drawn) | -5.5%
CCOc1ccccc1C(=O)N(Cc1cccs1)c1ccc(C)cc1 | 5.8%
COCCCN1C(=O)C(=O)/C(=C(/O)c2ccccc2)C1c1ccc(C(C)C)cc1 (stereo not drawn) | 54.4% (active)
Fc1cccc(-c2nn(CN3CCCCC3)c(=S)n2-c2ccccc2)c1 | 4.7%
O=C1NC(c2cccc(F)c2)/C(=C(/O)c2ccc(Br)cc2)C1=O (stereo not drawn) | 17%
COc1ccc(C2/C(=C(/O)c3ccccc3)C(=O)C(=O)N2CCO)c(OC)c1 (stereo not drawn) | -12.1%
COc1cccc(C2C(C(=O)c3cccs3)=C(O)C(=O)N2CCc2ccccc2)c1 (stereo not drawn) | 15.8%
O=C1CC(c2cccc(Cl)c2Cl)C2=C(CC(c3cccs3)CC2=O)N1 (stereo not drawn) | -15.7%
O=C(Oc1ccc2c(=O)c(Oc3ccccc3Br)c(C(F)(F)F)oc2c1)c1cccs1 | 37.2% (active)
